Experimental data published in PubChem BioAssay (Tox21).
Inconclusive results are not listed. Active and inactive are the calls of the source. Unless noted, calls follow the shape of the dose curve; as a rule, active = well fitted curve in the direction sought with a large enough effect in the repeat runs; inconclusive = weak or mixed curves; inactive = no such curve, though single readings can be large; an effect the other way counts as inactive or inconclusive.

Experiments:
[1] = target: Aryl hydrocarbon receptor (Homo sapiens) (UniProt P35869); test: qHTS assay to identify small molecule that activate the aryl hydrocarbon receptor (AhR) signaling pathway (AID 743085); also: nearly all actives have a fitted effect of over 15% in size; also: potency is read from the fitted curve at half-maximal effect;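 as to activation: HG2L7.5c1 human HepG2 liver cells with stably integrated DRE-driven firefly reporter; series mostly up to about 70 µM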
Chain of Aryl hydrocarbon receptor (Homo sapiens) (P35869 whole entry, looked up): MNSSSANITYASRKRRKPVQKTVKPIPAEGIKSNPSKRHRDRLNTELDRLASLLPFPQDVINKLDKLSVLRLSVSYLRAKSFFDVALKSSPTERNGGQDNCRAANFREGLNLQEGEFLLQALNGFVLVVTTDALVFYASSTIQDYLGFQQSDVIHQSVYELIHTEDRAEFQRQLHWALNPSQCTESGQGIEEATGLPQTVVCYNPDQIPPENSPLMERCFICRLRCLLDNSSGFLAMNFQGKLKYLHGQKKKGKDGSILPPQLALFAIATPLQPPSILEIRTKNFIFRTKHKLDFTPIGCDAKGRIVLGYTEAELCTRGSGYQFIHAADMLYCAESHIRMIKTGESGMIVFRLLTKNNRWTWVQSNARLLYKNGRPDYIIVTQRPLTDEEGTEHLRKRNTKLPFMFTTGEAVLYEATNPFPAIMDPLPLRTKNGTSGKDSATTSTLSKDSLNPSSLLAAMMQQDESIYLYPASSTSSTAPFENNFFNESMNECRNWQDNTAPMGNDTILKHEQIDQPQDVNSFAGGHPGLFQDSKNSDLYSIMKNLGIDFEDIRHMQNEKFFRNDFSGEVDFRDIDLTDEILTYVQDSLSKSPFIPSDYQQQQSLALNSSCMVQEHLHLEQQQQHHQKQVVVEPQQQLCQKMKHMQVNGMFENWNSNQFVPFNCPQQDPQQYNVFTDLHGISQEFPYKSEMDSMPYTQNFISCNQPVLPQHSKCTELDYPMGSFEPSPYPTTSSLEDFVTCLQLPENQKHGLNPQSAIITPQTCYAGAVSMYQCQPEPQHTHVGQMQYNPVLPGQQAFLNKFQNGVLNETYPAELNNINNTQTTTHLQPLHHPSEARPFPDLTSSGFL
Procedure, shortened: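 Luminescence read-out: ONE-Glo reagent, 30 min at room temperature, in HG2L7.5c1 HepG2 reporter cells treated 24 h at 37C. Viability was measured beforehand by CellTiter-Fluor fluorescence after 30 min at 37C.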

[2] = qHTS assay to identify small molecule that activate the aryl hydrocarbon receptor (AhR) signaling pathway - cell viability counter screen (AID 743086);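 also: HepG2 liver cells carrying the AhR DRE luciferase reporter; series mostly up to about 70 µM; nearly all actives have a fitted effect of over 45% in size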
Procedure, shortened: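 HepG2-AhR-luc (HG2L7.5c1) cells, 4000/well, were preincubated 5 h at 37C, exposed to compound in qHTS format for 24 hr at 37C, then given CellTiter-Fluor for 30 min; viability was read as fluorescence in the reporter wells.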

[3] = target: Peroxisome proliferator-activated receptor gamma (Homo sapiens) (UniProt P37231); test: qHTS assay to identify small molecule agonists of the peroxisome proliferator-activated receptor gamma (PPARg) signaling pathway (AID 743094; active = well fitted activation curve with a large enough effect in the signal ratio in the repeat runs, not every such curve was filed as active; the % refers to the signal ratio)
Chain of Peroxisome proliferator-activated receptor gamma (Homo sapiens) (P37231 whole entry, looked up): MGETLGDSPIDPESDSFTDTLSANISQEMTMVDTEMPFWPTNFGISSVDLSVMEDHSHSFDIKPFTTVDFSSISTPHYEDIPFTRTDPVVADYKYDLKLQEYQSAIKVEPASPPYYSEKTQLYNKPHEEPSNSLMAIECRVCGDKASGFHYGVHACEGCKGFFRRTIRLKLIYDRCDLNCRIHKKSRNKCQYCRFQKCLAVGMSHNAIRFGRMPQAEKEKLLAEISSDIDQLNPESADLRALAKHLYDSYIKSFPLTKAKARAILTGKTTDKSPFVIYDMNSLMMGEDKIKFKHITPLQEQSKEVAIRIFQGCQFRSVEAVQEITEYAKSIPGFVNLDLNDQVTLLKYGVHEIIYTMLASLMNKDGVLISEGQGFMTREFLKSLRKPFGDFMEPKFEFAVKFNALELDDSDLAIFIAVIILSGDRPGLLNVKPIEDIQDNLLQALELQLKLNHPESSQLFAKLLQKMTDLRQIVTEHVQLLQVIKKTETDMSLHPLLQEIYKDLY
Procedure, shortened: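 Beta-lactamase FRET fluorescence was the read-out after a 1 h room-temperature substrate step, following 17 h compound treatment at 37C of HEK293H cells expressing a UAS-driven bla reporter responsive to PPARg.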

[4] = qHTS assay for small molecule agonists of the antioxidant response element (ARE) signaling pathway (AID 743202; active = well fitted activation curve with a large enough effect in the signal ratio in the repeat runs, not every such curve was filed as active; the % refers to the signal ratio)
Procedure, shortened: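 Read-out: LiveBLAzer B/G FRET substrate fluorescence after 2 h at room temperature, following 16 h compound treatment at 37 C of HepG2 cells carrying an ARE-driven beta-lactamase reporter.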

[5] = qHTS assay for small molecule agonists of the antioxidant response element (ARE) signaling pathway - cell viability counter screen (AID 743203; calls by dose curve; also: nearly all actives have a fitted effect of over 55% in size)
Procedure, shortened: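 HepG2 cells carrying ARE-driven beta-lactamase; 2,000 cells/well; 5 hrs plating; compound pinned from DMSO; 16 hrs 37C/5% CO2; CellTiter-Glo added; 30 min RT; luminescence.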

[6] = qHTS assay for small molecule activators of the heat shock response signaling pathway - cell viability counter screen (AID 743209); also: nearly all actives have a fitted effect of over 50% in size
Procedure, shortened: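 Luminescence from CellTiter-Glo, added after the beta-lactamase FRET read, gave the viability signal. Cells were HSE-bla HeLa treated with DMSO-dissolved compounds for 5 h at 37 C following overnight plating.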

[7] = qHTS assay for small molecule activators of the heat shock response signaling pathway (AID 743210; active = well fitted activation curve with a large enough effect in the signal ratio in the repeat runs, with a control signal flat, not every such curve was filed as active; the % refers to the signal ratio; also: series mostly up to about 63 µM)
Procedure, shortened: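 HSE-bla HeLa cells (beta-lactamase reporter under heat shock response elements) were exposed to compounds for 5 h at 37 C, then loaded with LiveBLAzer B/G FRET substrate for 2.5 h at room temperature before fluorescence reading.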

[8] = qHTS assay to identify small molecule antagonists of the peroxisome proliferator-activated receptor delta (PPARd) signaling pathway - cell viability counter screen (AID 743213); also: nearly all actives have a fitted effect of over 50% in size
Procedure, shortened: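 Cytotoxicity counter screen: CellTiter-Glo luminescence read 30 min after addition, in the same wells as the reporter assay. There, PPARd UAS-bla HEK293H cells (3000/well) were treated 17 h at 37 C with compound and 300 nM L165041.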

[9] = qHTS assay to identify small molecule agonists of the farnesoid-X-receptor (FXR) signaling pathway - cell viability counter screen (AID 743218); also: nearly all actives have a fitted effect of over 45% in size
Procedure, shortened: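 HEK 293T FXR-bla cells; 5 h pre-incubation, 16 h compound exposure at 37 C; LiveBLAzer substrate 2 h RT, then CellTiter-Glo 30 min RT, luminescence.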

[10] = qHTS assay to identify small molecule antagonists of the farnesoid-X-receptor (FXR) signaling pathway - cell viability counter screen (AID 743221; active = well fitted cell-killing curve with a large enough effect in the repeat runs, not every such curve was filed as active; also: nearly all actives have a fitted effect of over 50% in size)
Procedure, shortened: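 HEK 293T FXR-bla cells, 5 h pre-incubation; compound + CDCA 50 uM final, 16 h, 37 C; beta-lactamase FRET read first, then CellTiter-Glo luminescence, 30 min RT.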

[11] = target: Vitamin D3 receptor (Homo sapiens) (UniProt P11473); test: qHTS assay to identify small molecule agonists of the vitamin D receptor (VDR) signaling pathway (AID 743222; calls by dose curve)
Chain of Vitamin D3 receptor (Homo sapiens) (P11473 whole entry, looked up): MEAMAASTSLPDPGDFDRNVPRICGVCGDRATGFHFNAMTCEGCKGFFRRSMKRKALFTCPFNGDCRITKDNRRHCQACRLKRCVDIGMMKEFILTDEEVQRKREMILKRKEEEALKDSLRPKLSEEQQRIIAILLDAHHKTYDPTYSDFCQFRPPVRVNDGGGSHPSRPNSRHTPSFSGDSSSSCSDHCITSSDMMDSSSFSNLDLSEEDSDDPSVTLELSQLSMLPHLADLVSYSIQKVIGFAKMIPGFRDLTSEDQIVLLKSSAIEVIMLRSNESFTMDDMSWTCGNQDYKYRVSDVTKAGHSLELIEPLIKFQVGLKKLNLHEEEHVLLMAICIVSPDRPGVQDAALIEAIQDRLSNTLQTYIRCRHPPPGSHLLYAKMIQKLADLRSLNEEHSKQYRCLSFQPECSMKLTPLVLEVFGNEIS
Procedure, shortened: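 VDR-bla cells, 2,000/well; 4 h preincubation 37C; cpd (DMSO) 16 h; LiveBLAzer B/G substrate 2 h RT; fluorescence intensity read.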

[12] = qHTS assay to identify small molecule agonists of the vitamin D receptor (VDR) signaling pathway - cell viability counter screen (AID 743224); also: series mostly up to about 63 µM; nearly all actives have a fitted effect of over 50% in size
Procedure, shortened: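 Luminescence from CellTiter-Glo, read after 30 min at room temperature, reports viability of VDR-bla cells treated with compounds for 16 h at 37C in the wells used for the beta-lactamase FRET read.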

[13] = target: Peroxisome proliferator-activated receptor gamma (Homo sapiens) (UniProt P37231); test: qHTS assay to identify small molecule antagonists of the peroxisome proliferator-activated receptor gamma (PPARg) signaling pathway (AID 743191; calls by dose curve; also: series mostly up to about 63 µM; nearly all actives have a fitted effect of over 30% in size)
Procedure, shortened: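 GeneBLAzer PPARg UAS-bla HEK293H cells carrying a UAS-driven beta-lactamase reporter were plated at 3000 cells/well, preincubated 5 h at 37C, then given compound for 17 h at 37C; LiveBLAzer B/G FRET substrate was read after 1 h at room temperature.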

[14] = target: Peroxisome proliferator-activated receptor delta (Homo sapiens) (UniProt Q03181); test: qHTS assay to identify small molecule agonists of the peroxisome proliferator-activated receptor delta (PPARd) signaling pathway (AID 743212; calls by dose curve)
Chain of Peroxisome proliferator-activated receptor delta (Homo sapiens) (Q03181 whole entry, looked up): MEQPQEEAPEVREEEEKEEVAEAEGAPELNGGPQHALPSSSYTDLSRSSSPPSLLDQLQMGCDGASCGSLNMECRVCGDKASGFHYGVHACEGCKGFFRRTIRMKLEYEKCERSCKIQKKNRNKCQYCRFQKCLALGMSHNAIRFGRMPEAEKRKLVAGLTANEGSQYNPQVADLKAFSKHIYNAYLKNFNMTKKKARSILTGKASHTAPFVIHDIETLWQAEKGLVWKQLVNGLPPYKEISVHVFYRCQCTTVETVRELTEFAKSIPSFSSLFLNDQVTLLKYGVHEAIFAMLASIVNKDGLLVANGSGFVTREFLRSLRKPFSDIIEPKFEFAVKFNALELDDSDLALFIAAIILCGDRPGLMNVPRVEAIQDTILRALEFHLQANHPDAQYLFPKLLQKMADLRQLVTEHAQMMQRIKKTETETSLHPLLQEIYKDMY
Procedure, shortened: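 GeneBLAzer PPARd UAS-bla HEK293H cells (beta-lactamase reporter under UAS control), plated and rested 5 h at 37 C, then exposed to compounds in DMSO at 37 C; LiveBLAzer B/G FRET substrate added, 2 h room temperature, fluorescence read.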

[15] = target: Peroxisome proliferator-activated receptor delta (Homo sapiens) (UniProt Q03181); test: qHTS assay to identify small molecule antagonists of the peroxisome proliferator-activated receptor delta (PPARd) signaling pathway (AID 743215; active = well fitted inhibition curve with a large enough effect in the signal ratio in the repeat runs, not every such curve was filed as active; the % refers to the signal ratio;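 also: cells stimulated with agonist L165041 at 300 nM final during compound exposure; series mostly up to about 62 µM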)
Procedure, shortened: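 Read-out is beta-lactamase FRET fluorescence, measured 2 h after substrate addition at room temperature. Beforehand, UAS-bla HEK293H cells carrying the PPARd reporter were exposed to compounds with L165041 at 300 nM final for 17 h at 37 C.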

[16] = qHTS assay to identify small molecule agonists of the peroxisome proliferator-activated receptor delta (PPARd) signaling pathway - cell viability counter screen (AID 743211); also: nearly all actives have a fitted effect of over 55% in size
Procedure, shortened: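 Read-out: CellTiter-Glo luminescence, 30 min RT, measured in the same wells as the beta-lactamase reporter. Cells: GeneBLAzer PPAR delta UAS-bla HEK293H, 3000 cells/well, compound exposure 17 h at 37C.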

[17] = target: Bile acid receptor (Homo sapiens) (UniProt Q96RI1); test: qHTS assay to identify small molecule antagonists of the farnesoid-X-receptor (FXR) signaling pathway (AID 743217; active = well fitted inhibition curve with a large enough effect in the signal ratio in the repeat runs, not every such curve was filed as active; the % refers to the signal ratio)
Chain of Bile acid receptor (Homo sapiens) (Q96RI1 whole entry, looked up): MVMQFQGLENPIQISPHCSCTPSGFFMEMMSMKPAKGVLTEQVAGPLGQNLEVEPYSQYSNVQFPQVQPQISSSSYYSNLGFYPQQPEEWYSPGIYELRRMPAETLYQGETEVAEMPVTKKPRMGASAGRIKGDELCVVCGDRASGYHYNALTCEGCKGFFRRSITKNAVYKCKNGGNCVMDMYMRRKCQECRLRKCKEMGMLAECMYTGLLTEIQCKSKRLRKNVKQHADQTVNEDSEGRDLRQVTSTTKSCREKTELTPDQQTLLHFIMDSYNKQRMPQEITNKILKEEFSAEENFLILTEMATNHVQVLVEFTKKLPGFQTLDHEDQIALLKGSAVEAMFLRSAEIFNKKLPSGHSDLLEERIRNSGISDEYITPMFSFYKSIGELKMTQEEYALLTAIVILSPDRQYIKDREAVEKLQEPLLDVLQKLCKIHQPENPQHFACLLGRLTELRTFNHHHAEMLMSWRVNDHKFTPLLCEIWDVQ
Procedure, shortened: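 HEK 293T FXR-UAS-bla, 5000 cells/well; compound + CDCA 50 uM final; 16 h, 37 °C; B/G FRET substrate 2 h RT; fluorescence.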

[18] = target: Bile acid receptor (Homo sapiens) (UniProt Q96RI1); test: qHTS assay to identify small molecule agonists of the farnesoid-X-receptor (FXR) signaling pathway (AID 743220; active = well fitted activation curve with a large enough effect in the signal ratio in the repeat runs, not every such curve was filed as active; the % refers to the signal ratio)
Procedure, shortened: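 Beta-lactamase reporter under UAS control in GeneBLAzer FXR HEK 293T cells (5000/well) measured with LiveBLAzer FRET substrate after 2 h at room temperature. Compound exposure lasted 16 h at 37C.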

[19] = target: Vitamin D3 receptor (Homo sapiens) (UniProt P11473); test: qHTS assay to identify small molecule antagonists of the vitamin D receptor (VDR) signaling pathway (AID 743223; active = well fitted inhibition curve with a large enough effect in the signal ratio in the repeat runs, not every such curve was filed as active; the % refers to the signal ratio)
Procedure, shortened: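 Beta-lactamase reporter read-out: FRET substrate fluorescence after 2 h at room temperature, following 16 h exposure of VDR-bla cells to test compound plus 3 nM (final) 1alpha,25-dihydroxyvitamin D3 agonist at 37C.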

[20] = qHTS assay to identify small molecule antagonists of the peroxisome proliferator-activated receptor gamma (PPARg) signaling pathway - cell viability counter screen (AID 743194); also: nearly all actives have a fitted effect of over 55% in size
Procedure, shortened: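 PPARg-UAS-bla HEK293H cells were plated, rested 5 h at 37 C, then treated with compounds plus rosiglitazone (50 nM final) for 17 h at 37 C; viability was then read by CellTiter-Glo luminescence after 30 min at room temperature.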
% is scaled to controls: 0 for no effect and ±100 for the full control effect.

C1C2OC2C2C1C1CC2C2OC12 (configuration not stated)
inactive: Potency [1] | Potency [2] | outcome [3] | Potency [4] | outcome [5] | outcome [6] | outcome [7] | Potency [8] | outcome [9] | Potency [10] | outcome [11] | outcome [12]

NCC[C@H](O)C(=O)N[C@@H]1C[C@H](N)[C@@H](O[C@H]2O[C@H](CN)[C@@H](O)[C@H](O)[C@H]2O)[C@H](O)[C@H]1O[C@H]1O[C@H](CO)[C@@H](O)[C@H](N)[C@H]1O
inactive: Potency [1] | Potency [2] | ratio activity, negative = inhibition [13] 0.895% [at 0.55 µM] | activation [4] 2.58% [at 0.756 µM] | viability change, negative = cytotoxic [5] -0.425% [at 0.756 µM] | activity change, negative = cytotoxicity [6] -14.9% [at 0.55 µM] | activation [7] 0.848% [at 0.55 µM] | activation [14] 0% [at 0.55 µM] | viability change, negative = cytotoxic [8] -2.06% [at 0.575 µM] | ratio activity, negative = inhibition [15] 4.4% [at 0.575 µM] | activity change, negative = cytotoxicity [10] 9.05% [at 0.55 µM] | activity change, negative = cytotoxicity [12] 7.01% [at 0.55 µM]

CC(C)COC(=O)C(C)C
inactive: Potency [1] | Potency [2] | outcome [3] | outcome [5] | outcome [6] | outcome [7] | Potency [16] | outcome [14] | Potency [8] | outcome [17] | outcome [9] | outcome [18] | Potency [10] | outcome [11] | outcome [19] | outcome [12]

CC(=O)NC(Cc1ccccc1)C(=O)O (configuration not stated)
inactive: Potency [1] | Potency [2] | outcome [13] | outcome [5] | outcome [6] | outcome [7] | outcome [14] | Potency [8] | outcome [15] | outcome [9] | outcome [18] | outcome [11] | outcome [19] | outcome [12]

CC(C)(O)C(=O)c1ccc(OCCO)cc1
inactive: Potency [1] | Potency [2] | outcome [3] | Potency [4] | outcome [5] | outcome [6] | outcome [7] | Potency [16] | outcome [14] | Potency [8] | Potency [10] | outcome [12]

C=CCSCC1Nc2cc(Cl)c(S(N)(=O)=O)cc2S(=O)(=O)N1 (configuration not stated)
inactive: Potency [1] | Potency [2] | outcome [13] | Potency [20] | Potency [4] | outcome [5] | outcome [6] | outcome [7] | Potency [16] | outcome [14] | outcome [17] | outcome [9] | outcome [18] | Potency [10] | outcome [11] | outcome [19] | outcome [12]

Oc1cc(O)c2c(c1)O[C@H](c1ccc(O)c(O)c1)[C@H](O)C2
inactive: Potency [1] | Potency [2] | outcome [3] | outcome [5] | outcome [6] | outcome [7] | Potency [16] | outcome [14] | Potency [8] | outcome [9] | outcome [11] | outcome [19] | outcome [12]

CC(C)(C)C(=O)/C=C/c1ccc(Cl)cc1
inactive: Potency [1] | Potency [2] | outcome [3] | outcome [5] | outcome [6] | Potency [16] | Potency [8] | outcome [17] | outcome [9] | outcome [18] | Potency [10] | outcome [11]

COc1ccc(N=[N+]([O-])c2ccc(OC)cc2)cc1
inactive: Potency [2] | outcome [13] | Potency [20] | outcome [5] | outcome [6] | outcome [7] | outcome [14] | Potency [8] | Potency [10] | outcome [11] | outcome [19] | outcome [12]
active: Potency [1] 9.59 µM

CC(C)(O)c1ccccc1
inactive: Potency [1] | Potency [2] | outcome [13] | Potency [20] | Potency [4] | outcome [5] | outcome [6] | outcome [7] | Potency [16] | outcome [14] | Potency [8] | outcome [15] | outcome [9] | Potency [10] | outcome [11] | outcome [19]
